Laboratory results from the GenesisPotency data set.
The whole screen tested about 290,000 compounds, of which about 3,000 (1%) were called active. No stated cut-off is given here; in the data, active means inhibition mostly above about 36% (no sharp cut-off); inactive means mostly below about 34%. The entries come from a sample that favours actives as a whole.

Molecular target: T1, Nucleotide-binding oligomerization domain-containing protein 1, Homo sapiens (UniProt Q9Y239)
T1 sequence (whole entry): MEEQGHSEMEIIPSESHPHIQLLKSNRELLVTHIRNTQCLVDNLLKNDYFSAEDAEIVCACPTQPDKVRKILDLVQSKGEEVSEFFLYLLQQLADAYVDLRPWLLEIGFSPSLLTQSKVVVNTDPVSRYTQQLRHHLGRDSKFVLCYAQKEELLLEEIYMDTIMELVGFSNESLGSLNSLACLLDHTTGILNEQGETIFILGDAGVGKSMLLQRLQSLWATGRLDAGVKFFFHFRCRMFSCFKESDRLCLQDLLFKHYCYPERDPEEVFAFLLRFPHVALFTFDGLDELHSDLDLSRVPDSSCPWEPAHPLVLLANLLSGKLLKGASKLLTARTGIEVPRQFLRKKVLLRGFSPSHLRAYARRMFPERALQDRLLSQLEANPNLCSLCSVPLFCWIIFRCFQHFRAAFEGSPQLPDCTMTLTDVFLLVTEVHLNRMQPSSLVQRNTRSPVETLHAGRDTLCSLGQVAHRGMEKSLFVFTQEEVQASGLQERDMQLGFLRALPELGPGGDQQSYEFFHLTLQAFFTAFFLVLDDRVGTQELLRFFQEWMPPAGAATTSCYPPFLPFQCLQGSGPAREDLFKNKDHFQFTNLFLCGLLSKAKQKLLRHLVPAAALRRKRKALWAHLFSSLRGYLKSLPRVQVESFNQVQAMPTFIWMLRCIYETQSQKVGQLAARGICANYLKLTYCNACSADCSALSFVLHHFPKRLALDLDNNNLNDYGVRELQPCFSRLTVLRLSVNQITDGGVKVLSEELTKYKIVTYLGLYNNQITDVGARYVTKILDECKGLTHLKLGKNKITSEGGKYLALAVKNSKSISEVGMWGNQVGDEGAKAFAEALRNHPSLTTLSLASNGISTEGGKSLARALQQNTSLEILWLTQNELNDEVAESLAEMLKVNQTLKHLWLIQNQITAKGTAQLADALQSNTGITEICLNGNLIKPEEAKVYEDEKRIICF
Assay: NOD1 signaling inhibitors, primary screen, cell-based, luminescence, uHTS (AID 1578)

| SMILES | outcome |
| --- | --- |
| Cc1c(C#N)c(NC(=O)CCl)n(Cc2ccccc2)c1C | active |
| COc1ccccc1-c1nnc(SCC(=O)Nc2nc(-c3ccccc3)cs2)n1C | active |
| Cc1ccc(-n2ncc3c2CCCC3NC(=O)c2ocnc2C)cc1C (configuration not stated) | active |
| COc1cc(/C=C2\SC(=N)N(c3ccc(F)cc3)C2=O)ccc1O | active |
| CC1CCCCN1c1ncnc(N)c1[N+](=O)[O-] (configuration not stated) | active |
| Cc1ccccc1-c1cc(C(=O)Nc2sc(C(=O)OC(C)C)c(C)c2C#N)c2ccccc2n1 | active |
| Nc1nccc(-c2ccc(-n3cnc4ccccc43)cc2)n1 | active |
| O=C(Nc1ccc(Cl)c(Cl)c1)Nc1ccccc1NS(=O)(=O)c1cccs1 | active |
| Cc1cc(C(=O)N/N=C/c2cc(Br)cc(Br)c2OC(=O)c2cccc(F)c2)n[nH]1 | active |
| Cc1ccccc1-n1nnnc1Sc1nnnn1-c1ccccc1 | active |
| CNC(=O)COC(=O)c1ccccc1C(=O)c1ccc(Cl)c([N+](=O)[O-])c1 | active |
| COc1ccc(-c2cc(=O)oc3c(C)c(O)ccc23)cc1 | active |
| CCCc1ccc(-c2c(C)sc(NC(=O)c3ccnn3C)c2C#N)cc1 | active |
| Cc1cc(C)cc(OCC(=O)OC/C(O)=C(\C#N)c2nc3ccccc3[nH]2)c1 | active |
| COc1cccc2sc(Nc3nc(-c4ccccn4)cs3)nc12 | active |
| S=c1[nH]nc(C2CCCCC2)n1/N=C/c1ccncc1 | active |
| CCN(CC)S(=O)(=O)c1ccc(C(=O)Nc2ccc(Cc3ccncc3)cc2)cc1 | active |
| CC(Oc1ccc(Br)cc1)C(=O)Nc1nc(-c2ccccn2)cs1 (configuration not stated) | active |
| CCOC(=O)N1CCN(C(=O)c2ccc(Cn3c(=S)[nH]c4cc5c(cc4c3=O)OCO5)cc2)CC1 | active |
| COc1ccc2cc(C(N)=O)c(=Nc3ccc(C)cc3)oc2c1 | active |
| Cc1cccc(CS(=O)(=O)c2ncc(Cl)c(C(=O)Nc3nnc(C(C)C)s3)n2)c1 | active |
| Cc1nc(SCC(=O)Nc2nc3ccccc3s2)c(C#N)c(C)c1C | active |
| Cc1ccc(NC(=O)/C=C/c2ccc([N+](=O)[O-])s2)c(C)c1 | active |

| SMILES | outcome |
| --- | --- |
| CN1C(=O)/C(=C/c2ccccc2Cl)Sc2ccc(C(=O)N3CCCC3)cc21 | active |
| CN(C)/C=C/c1c([N+](=O)[O-])c2ccc(O)cc2n1-c1ccccc1 | active |
| COc1cc(/C=C/c2ccc3cccc(O)c3n2)cc(OC)c1OC | active |
| c1ccc(CNc2ncnc3ccccc23)cc1 | inactive |
| C(=N\Nc1nc(-c2ccccn2)nc2ccccc12)/c1ccccc1 | active |
| Cc1cc(C(=O)CSc2nc3ccccc3c(=O)n2C)c(C)n1Cc1ccc2c(c1)OCO2 | active |
| CC1=CC(C)(C)Nc2ccc(OC(=O)CN3C(=O)CCC3=O)cc21 | active |
| O=[N+]([O-])c1ccc(Oc2ccc(F)cc2Br)c2ccncc12 | active |
| Cc1oc2c(F)c(F)c(F)c(F)c2c1S(=O)(=O)Nc1cccc(C(F)(F)F)c1 | active |
| CC(C)Cn1c(N)c(C(=O)CSc2ccc3c(c2)OCCO3)c(=O)n(C)c1=O | active |
| COc1ccccc1NC(=O)c1cc2cc(Br)ccc2cc1O | active |
| COc1cccc(-c2nnc3n2N=C(C(C)(C)C)CS3)c1 | active |
| C/C(=N\Nc1nc2ccccc2[nH]1)c1ccccn1 | active |
| O=C(/C=C/c1ccc2c(c1)OCO2)Nc1nc(-c2ccccc2)cs1 | active |
| Cc1cccnc1Nc1nc(-c2ccccn2)cs1 | active |
| COc1ccc(OC)c(NC(=O)CSc2ncnc3c2cnn3-c2ccccc2Cl)c1 | active |
| Cc1ccc(C(=O)NC2CCCc3c2cnn3-c2ccc(F)cc2F)cn1 (configuration not stated) | active |
| Nc1ncnc(N2CCc3ccccc32)c1[N+](=O)[O-] | active |
| CC(=O)n1cc(N(C(=O)CCl)c2ccccc2)c2ccccc21 | active |
| CCOC(=O)c1ccc(NC(=O)Cn2ncc(Cl)c(Cl)c2=O)cc1 | active |
| O=C(COc1ccc(Cl)cc1Cl)Nc1ccc(C(=O)Nc2ccccc2C(=O)O)cc1 | active |
| CCOC(=O)/C=C/C(=O)Nc1cccc([N+](=O)[O-])c1 | active |
| COc1ccc2c(c1OC)C(=O)OC2Nc1nc(-c2ccccc2)cs1 (configuration not stated) | active |

| SMILES | outcome |
| --- | --- |
| N=C1SCC(=O)N1c1ncc(Cc2cccc(Cl)c2)s1 | active |
| COc1ccc(-c2cc(C)no2)cc1S(=O)(=O)N1CCN(c2ccccc2F)CC1 | active |
| O=C(NCc1cccnc1)/C(=C\c1ccc(-c2ccc(Cl)c(Cl)c2)o1)S(=O)(=O)c1ccccc1 | active |
| N#CC1=C(SCC(=O)NC23CC4CC(CC(C4)C2)C3)NC(=O)C(C#N)C12CCCCC2 (configuration not stated) | active |
| Cc1ccc(C(=O)Nc2ccccc2-c2ccccc2)cc1[N+](=O)[O-] | active |
| c1ccc(N2CCN(c3ncnc4sc5c(c34)CCC5)CC2)cc1 | active |
| CCCCCc1cc(O)c2c(C)cc(=O)oc2c1 | active |
| O=C(Nc1ccc(C(F)(F)F)cc1)C1CCN(S(=O)(=O)c2ccc(N3CCCC3=O)cc2)CC1 | active |
| O=C1CCC2S/C(=C/Nc3ccc(C(F)(F)F)cc3)C(=O)N12 (configuration not stated) | active |
| Cc1ccc2c(c1)[nH]c1c(N3CCN(Cc4ccccc4)CC3)ncnc12 | active |
| COc1nc(Nc2nc3ccccc3c(=O)[nH]2)nc2ccc(C)cc12 | active |
| COc1ccccc1/C=C/C(=O)c1c2c(c(C)[nH]c1=O)CCCC2 | active |
| COc1ccc(-c2cc(=O)oc3cc(OC(=O)C4CCCCC4)c(Cl)cc23)cc1 | active |
| Clc1ccccc1C1=Nn2c(nnc2-c2ccncc2)SC1 | active |
| COc1ccc2cc3c(N)nn(C(=O)c4cccc([N+](=O)[O-])c4)c3nc2c1 | active |
| CCCN(CCC)c1ncnc2nc[nH]c12 | active |
| COc1ccc(CN(C)Cc2nc(Cc3cccc(F)c3)no2)c2cccnc12 | active |
| CCCn1c(SCC(=O)Nc2nc3c(s2)CCCC3)nc2c1c(=O)n(C)c(=O)n2C | active |
| Br.CCCCCCCCCn1c2c(c(=N)c3c1CCC3)CCCC2 | active |
| O=C(NCc1ccco1)c1sc(=S)n2c1[nH]c(=O)c1ccccc12 | active |
| Cc1cc(Cl)c(S(=O)(=O)N2CCN(c3ccc(F)cc3)CC2)cc1OCC(=O)NC1CCCCC1 | active |
| COC(CN(C(=O)CCl)C(C(=O)NC1CCCCC1)c1ccccc1C)OC (configuration not stated) | active |
| COc1cccc(CN(C)C(=O)CNC(=O)c2ccc(-c3ccccc3)cc2)c1OC | active |

| SMILES | outcome |
| --- | --- |
| Cc1cccc(Cc2cnc(N3C(=N)SC(C)C3=O)s2)c1 (configuration not stated) | active |
| CS(=O)(=O)c1ccc(C(=O)OCc2nnc(-c3ccccc3)o2)cc1[N+](=O)[O-] | active |
| c1ccc(CN2CCN(c3ncnc4c3[nH]c3ccccc34)CC2)cc1 | active |
| COc1ccc(-n2cnc3ccccc32)cc1 | active |
| CC(=O)c1c(C)n(-c2ccccc2)c2ccc(O)cc12 | active |
| COc1ccc(NC(=O)Cn2nnc(-c3ccccc3NS(=O)(=O)c3ccc(OC)cc3)n2)cc1 | active |
| CN(C)c1ccc(C(=O)Nc2nnc(-c3ccc(Cl)cc3)o2)cc1 | active |
| O=C(N/N=C/c1ccccn1)c1cc([N+](=O)[O-])cc([N+](=O)[O-])c1 | active |
| O=C(Nc1nc2ccc([N+](=O)[O-])cc2s1)c1ccc(S(=O)(=O)N2CCCc3ccccc32)cc1 | active |
| Cc1ccccc1CN1CCc2c(OCC(=O)N3CCCc4ccccc43)cccc2C1=O | active |
| Cc1ccc(C(=O)CN2C(=O)c3ccccc3S2(=O)=O)cc1 | active |
| Cc1cccc(CSc2cccc3cccnc23)c1 | active |
| CCOc1ccc(Nc2ncnc3ccc([N+](=O)[O-])cc23)cc1 | active |
| C=CCn1c(Oc2ccc(C(=O)OC)cc2)nc2c1c(=O)n(C)c(=O)n2C | active |
| Cc1ccc(S(=O)(=O)Nc2cccc3cccnc23)cc1 | active |
| CCCCN(c1ccccc1)c1ncnc(N)c1[N+](=O)[O-] | active |
| CC(=O)c1cccc(Nc2ncnc3ccc(Br)cc23)c1 | active |
| COc1cccc(N(C(=O)CCl)C(C(=O)NCCc2ccccc2)c2cccs2)c1 (configuration not stated) | active |
| Cc1c(C(=O)Nc2nc3ccccc3[nH]2)oc2ccc(Br)cc12 | active |
| CCN(Cc1ccccc1)S(=O)(=O)c1ccc(C(=O)Nc2nnc(C3CC3)o2)cc1 | active |
| Cc1ccc(NC(=O)c2cnc(N3CCN(c4ccccn4)CC3)c3ccccc23)c(Br)c1 | active |
| C=CCNC(=S)N/N=C(\C)c1ccccn1 | active |
| CCC(C)Cn1c([O-])cc2nn(-c3nc4ccccc4s3)c(=O)c-2c1C.[Na+] (configuration not stated) | active |

| SMILES | outcome |
| --- | --- |
| COc1ccc(-c2cn[nH]c2-c2ccc(OC)cc2)cc1 | active |
| CCOC(=O)c1c(N2C(=O)Nc3cc(Cl)c(Cl)cc3N2O)sc2c1CCCCC2 | active |
| O=C(NC1CCCC1)c1sc(=S)n2c1[nH]c(=O)c1ccccc12 | active |
| Cc1ccc(-n2c(-c3ccc(Br)cc3)c[n+]3c2CCc2ccc4cccnc4c2-3)cc1.[Br-] | active |
| CCCCN(CC)S(=O)(=O)c1ccc(C(=O)Nc2nnc(-c3cccs3)o2)cc1 | active |
| COc1ccc(-c2cncnc2-c2ccc(OC)cc2O)cc1 | active |
| CC[n+]1c(C=C2C=C(C)OC(C)=C2)sc2ccccc21.[Cl-] | active |
| C/C(=N\NC(=O)c1cccc2ccccc12)c1ccccn1 | active |
| COc1ccccc1C(=O)Nc1nc(-c2ccc(S(=O)(=O)N3CCOCC3)cc2)cs1 | active |
| CC(=O)N1CCCc2cc(S(=O)(=O)N3CCCC(C(=O)N4CCN(c5cccc(Cl)c5)CC4)C3)ccc21 (configuration not stated) | active |
| O=C(NCc1ccccc1)C1=C[C@@H](c2csc3ccccc23)C[C@@H](OCCCCO)O1 | active |
| CC1Cc2ccccc2N1S(=O)(=O)c1cccc(C(=O)N2CCN(c3ncccn3)CC2)c1 (configuration not stated) | active |
| Cn1c(-c2ccccc2)c(C(=O)CCl)c2ccccc21 | active |
| Cc1ccccc1N(Cc1cc(=O)[nH]c2ccccc12)C(=O)CCl | active |
| CCCCCn1c(SCCc2ccccc2)nc2c1c(=O)[nH]c(=O)n2C | active |
| NC(=O)c1cc2ccncc2c2ccccc12 | active |
| CCOc1ccc(-n2c(C)c(C(C)=O)c3cc(OC(C)=O)ccc32)cc1 | active |
| O=C(/C=C/c1ccco1)Oc1cc(Br)cc(/C=N/NC(=O)c2ccccc2O)c1 | active |
| O=S(=O)(Nc1nc2ccccc2nc1N1CCN(c2ccccc2F)CC1)c1ccc(Cl)cc1 | active |
| COc1ccc(/C=C2\Sc3ccc(C(=O)N4CCN(Cc5ccccc5)CC4)cc3N(C)C2=O)cc1OC | active |
